Measurements as given in the supplement of paper PMC10849652.
The full data set covers some 8,800 targets. This sample favours those with a hit. About 0.5% of all pairs of compound and target were hits.

compound: c1ccc([C@@H]2C[C@H]2NC2CCNCC2)cc1; assay: log2 fold change, soluble protein after heating vs DMSO (PISA); higher = thermal stabilisation; K562 lysate, 10 uM; active = over 0.2 and 3.5 SD of the protein, either way, in both replicates (recomputed)
In short: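 Thermal stability, expressed as log-two fold change relative to solvent controls, is given from duplicates. Crude K562 extract in PBS pH 7.4 with 1 mM MgCl2, at 1 mg/mL protein, was treated with 10 μM compound for 30 min and heated in aliquots for 3 min across 48°C-58°C. After pooling, adjustment to 0.5% NP-40 at 4°C and centrifugation at 21,000xg for 90 min, supernatant protein was measured by TMTpro 16plex LC-MS/MS with channel sums equalised.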

Chain of UniProt Q14203 (Q14203 whole entry, looked up): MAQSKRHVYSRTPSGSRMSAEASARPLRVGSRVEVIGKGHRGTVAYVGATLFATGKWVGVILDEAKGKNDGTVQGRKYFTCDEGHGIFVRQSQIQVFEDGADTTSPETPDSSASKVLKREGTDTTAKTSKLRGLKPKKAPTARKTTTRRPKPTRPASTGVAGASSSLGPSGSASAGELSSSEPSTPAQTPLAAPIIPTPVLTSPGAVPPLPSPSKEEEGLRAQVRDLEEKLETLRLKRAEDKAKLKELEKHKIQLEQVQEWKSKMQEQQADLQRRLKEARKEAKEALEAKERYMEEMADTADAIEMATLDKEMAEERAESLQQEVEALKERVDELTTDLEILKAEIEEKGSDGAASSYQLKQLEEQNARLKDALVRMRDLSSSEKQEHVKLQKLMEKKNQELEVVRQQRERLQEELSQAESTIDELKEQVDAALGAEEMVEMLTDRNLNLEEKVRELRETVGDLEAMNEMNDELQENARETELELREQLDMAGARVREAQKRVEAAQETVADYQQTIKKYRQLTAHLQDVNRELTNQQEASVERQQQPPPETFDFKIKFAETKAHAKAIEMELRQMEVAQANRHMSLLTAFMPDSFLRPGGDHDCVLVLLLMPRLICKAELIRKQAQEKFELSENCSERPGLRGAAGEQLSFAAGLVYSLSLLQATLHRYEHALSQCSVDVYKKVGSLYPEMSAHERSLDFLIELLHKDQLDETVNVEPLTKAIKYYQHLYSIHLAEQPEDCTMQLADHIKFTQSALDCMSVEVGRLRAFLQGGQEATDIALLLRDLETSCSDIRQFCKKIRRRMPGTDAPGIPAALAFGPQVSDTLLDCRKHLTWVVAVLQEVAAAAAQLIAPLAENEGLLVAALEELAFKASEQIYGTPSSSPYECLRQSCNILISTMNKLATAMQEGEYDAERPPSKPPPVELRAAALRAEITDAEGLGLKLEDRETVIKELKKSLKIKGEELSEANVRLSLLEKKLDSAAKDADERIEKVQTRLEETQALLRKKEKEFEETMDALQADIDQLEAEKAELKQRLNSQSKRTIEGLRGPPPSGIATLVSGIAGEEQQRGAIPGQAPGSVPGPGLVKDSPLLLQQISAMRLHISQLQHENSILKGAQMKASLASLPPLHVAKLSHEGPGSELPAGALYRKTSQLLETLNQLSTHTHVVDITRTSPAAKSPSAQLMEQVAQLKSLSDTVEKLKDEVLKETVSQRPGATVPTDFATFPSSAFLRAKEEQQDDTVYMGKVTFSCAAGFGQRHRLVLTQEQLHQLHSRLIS
Chain of UniProt Q9UJA2 (Q9UJA2 whole entry, looked up): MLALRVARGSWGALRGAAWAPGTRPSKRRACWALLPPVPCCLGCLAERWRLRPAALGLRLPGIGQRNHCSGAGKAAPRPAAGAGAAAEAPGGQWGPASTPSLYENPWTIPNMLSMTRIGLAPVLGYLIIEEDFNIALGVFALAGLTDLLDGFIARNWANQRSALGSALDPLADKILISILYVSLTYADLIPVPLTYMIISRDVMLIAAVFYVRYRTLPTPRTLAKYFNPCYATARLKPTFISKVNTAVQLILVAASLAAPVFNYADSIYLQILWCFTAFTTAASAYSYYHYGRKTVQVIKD
Chain of UniProt P12111 (P12111 whole entry, looked up): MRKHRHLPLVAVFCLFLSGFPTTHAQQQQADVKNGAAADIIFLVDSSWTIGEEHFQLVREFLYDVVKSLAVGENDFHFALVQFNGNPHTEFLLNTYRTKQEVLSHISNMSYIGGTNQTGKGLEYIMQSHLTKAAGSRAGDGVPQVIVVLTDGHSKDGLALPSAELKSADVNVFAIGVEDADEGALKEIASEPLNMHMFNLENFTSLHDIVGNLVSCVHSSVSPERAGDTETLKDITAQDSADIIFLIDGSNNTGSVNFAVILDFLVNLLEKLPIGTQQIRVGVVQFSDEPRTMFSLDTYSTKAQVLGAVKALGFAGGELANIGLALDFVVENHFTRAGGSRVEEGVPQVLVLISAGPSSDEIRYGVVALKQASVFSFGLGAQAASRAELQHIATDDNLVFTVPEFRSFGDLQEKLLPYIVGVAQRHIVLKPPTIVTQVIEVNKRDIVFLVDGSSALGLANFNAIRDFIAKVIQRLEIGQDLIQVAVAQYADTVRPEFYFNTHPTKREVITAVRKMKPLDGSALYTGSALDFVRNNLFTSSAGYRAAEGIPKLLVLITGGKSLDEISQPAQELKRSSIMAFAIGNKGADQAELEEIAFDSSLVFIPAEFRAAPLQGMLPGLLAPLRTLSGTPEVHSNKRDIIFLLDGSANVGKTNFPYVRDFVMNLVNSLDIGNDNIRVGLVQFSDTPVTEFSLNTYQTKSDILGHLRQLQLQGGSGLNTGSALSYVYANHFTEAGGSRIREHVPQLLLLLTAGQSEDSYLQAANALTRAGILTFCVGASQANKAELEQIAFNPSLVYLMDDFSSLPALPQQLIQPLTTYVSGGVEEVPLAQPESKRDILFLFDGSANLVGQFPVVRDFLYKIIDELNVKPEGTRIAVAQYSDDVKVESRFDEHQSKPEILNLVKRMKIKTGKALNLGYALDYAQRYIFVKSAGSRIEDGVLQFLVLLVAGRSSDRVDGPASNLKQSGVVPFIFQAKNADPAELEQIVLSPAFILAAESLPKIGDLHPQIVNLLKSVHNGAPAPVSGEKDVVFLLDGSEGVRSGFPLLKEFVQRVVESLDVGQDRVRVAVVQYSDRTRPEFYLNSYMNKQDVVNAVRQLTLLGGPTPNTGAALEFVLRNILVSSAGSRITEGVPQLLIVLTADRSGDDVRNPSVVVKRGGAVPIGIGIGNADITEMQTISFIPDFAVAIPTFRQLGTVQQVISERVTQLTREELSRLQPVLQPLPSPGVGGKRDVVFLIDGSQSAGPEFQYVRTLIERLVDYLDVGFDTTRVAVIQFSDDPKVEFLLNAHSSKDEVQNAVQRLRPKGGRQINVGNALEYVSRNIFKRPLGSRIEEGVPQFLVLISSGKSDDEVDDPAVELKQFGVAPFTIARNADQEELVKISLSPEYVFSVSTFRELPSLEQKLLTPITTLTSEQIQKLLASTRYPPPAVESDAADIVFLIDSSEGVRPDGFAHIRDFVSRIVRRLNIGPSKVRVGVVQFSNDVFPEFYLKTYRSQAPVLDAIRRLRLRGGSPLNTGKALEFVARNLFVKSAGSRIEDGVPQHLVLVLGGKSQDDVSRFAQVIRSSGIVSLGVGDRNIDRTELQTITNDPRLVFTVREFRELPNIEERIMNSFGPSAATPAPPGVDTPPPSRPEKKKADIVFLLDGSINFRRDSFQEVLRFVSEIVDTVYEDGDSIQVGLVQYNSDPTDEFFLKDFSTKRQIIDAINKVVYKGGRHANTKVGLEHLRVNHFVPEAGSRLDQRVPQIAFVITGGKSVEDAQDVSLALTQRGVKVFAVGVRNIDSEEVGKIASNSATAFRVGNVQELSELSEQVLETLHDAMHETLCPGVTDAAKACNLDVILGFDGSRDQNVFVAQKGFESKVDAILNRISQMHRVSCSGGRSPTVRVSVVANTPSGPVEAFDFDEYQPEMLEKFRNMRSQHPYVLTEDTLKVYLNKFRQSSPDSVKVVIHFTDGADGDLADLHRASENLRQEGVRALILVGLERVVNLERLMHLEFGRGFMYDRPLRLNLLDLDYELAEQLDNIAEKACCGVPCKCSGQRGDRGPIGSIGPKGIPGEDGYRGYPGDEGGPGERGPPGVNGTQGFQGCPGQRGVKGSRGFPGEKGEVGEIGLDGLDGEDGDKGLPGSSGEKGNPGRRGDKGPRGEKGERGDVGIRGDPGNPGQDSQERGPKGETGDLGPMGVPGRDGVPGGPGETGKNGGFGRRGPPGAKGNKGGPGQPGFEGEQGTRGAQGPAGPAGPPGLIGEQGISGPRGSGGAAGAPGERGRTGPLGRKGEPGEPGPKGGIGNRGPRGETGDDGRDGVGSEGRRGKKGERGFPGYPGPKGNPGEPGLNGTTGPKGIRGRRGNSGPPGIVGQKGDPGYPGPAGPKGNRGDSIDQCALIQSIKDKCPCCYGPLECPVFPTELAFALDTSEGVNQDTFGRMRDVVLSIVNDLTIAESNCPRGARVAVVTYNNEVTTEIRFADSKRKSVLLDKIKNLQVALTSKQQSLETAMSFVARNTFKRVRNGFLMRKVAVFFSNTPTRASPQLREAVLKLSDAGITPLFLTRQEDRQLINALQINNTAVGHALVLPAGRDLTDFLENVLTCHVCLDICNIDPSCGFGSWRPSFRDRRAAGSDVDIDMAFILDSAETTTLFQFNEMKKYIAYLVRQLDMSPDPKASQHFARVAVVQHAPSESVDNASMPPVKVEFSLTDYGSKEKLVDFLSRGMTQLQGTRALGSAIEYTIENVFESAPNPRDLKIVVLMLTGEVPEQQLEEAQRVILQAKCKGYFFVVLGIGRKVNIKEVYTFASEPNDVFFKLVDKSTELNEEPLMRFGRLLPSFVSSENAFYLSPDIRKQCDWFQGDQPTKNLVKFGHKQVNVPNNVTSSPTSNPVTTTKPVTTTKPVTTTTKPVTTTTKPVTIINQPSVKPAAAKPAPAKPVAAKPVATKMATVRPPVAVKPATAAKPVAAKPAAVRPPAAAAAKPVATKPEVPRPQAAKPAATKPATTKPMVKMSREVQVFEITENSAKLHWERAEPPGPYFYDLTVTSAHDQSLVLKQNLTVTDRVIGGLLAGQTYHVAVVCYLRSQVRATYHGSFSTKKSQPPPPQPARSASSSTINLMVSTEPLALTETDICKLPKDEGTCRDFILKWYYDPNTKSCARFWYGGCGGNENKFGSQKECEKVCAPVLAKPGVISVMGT
Chain of UniProt Q16527 (Q16527 whole entry, looked up): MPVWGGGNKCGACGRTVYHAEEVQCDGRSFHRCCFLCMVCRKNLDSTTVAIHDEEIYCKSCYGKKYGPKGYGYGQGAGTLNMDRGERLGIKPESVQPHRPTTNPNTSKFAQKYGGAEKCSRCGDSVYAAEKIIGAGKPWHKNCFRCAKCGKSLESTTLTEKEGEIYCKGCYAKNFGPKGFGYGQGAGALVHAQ
Chain of UniProt Q6P3W2 (Q6P3W2 whole entry, looked up): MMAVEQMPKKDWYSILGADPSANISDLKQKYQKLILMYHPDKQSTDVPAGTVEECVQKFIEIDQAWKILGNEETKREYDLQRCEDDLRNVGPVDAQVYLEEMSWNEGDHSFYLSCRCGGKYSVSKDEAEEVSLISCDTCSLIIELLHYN

| Target | log2 fold change |
| --- | --- |
| CNTN4 (UniProt Q8IWV2) | -0.319 (inactive) |
| DAPK1 isoform 3 (UniProt P53355) | 0.039 (inactive) |
| CNNM2 (UniProt Q9H8M5) | 0.014 (inactive) |
| CLIP1, A0A3B3ITA2 | -0.123 (inactive) |
| COL6A3 (UniProt P12111) | 0.13 (inactive) |
| CRLS1 (UniProt Q9UJA2) | 0.065 (inactive) |
| DDAH1 (UniProt O94760) | -0.072 (inactive) |
| DCTN1 isoform 4 (UniProt Q14203) | -0.452 (inactive) |
| CUX1 isoform 2 (UniProt Q13948) | 0.193 (inactive) |
| DALRD3 (UniProt Q5D0E6) | 0.137 (inactive) |
| COX7B (UniProt P24311) | -0.075 (inactive) |
| DESI2 (UniProt Q9BSY9) | -0.038 (inactive) |
| DDR1 isoform 5 (UniProt Q08345) | 0.135 (inactive) |
| CLIP1 isoform 2 (UniProt P30622) | -0.002 (inactive) |
| CSRP2 (UniProt Q16527) | 0.003 (inactive) |
| DONSON (UniProt Q9NYP3) | -0.243 (inactive) |
| DHX32 (UniProt Q7L7V1) | -0.009 (inactive) |
| CORO7 (UniProt P57737) | 0.164 (inactive) |
| DLGAP5 isoform 3 (UniProt Q15398) | 0.021 (inactive) |
| DIAPH1 (UniProt H9KV28) | -0.117 (inactive) |
| DNAJC24 (UniProt Q6P3W2) | 0.055 (inactive) |
| CNK3/IPCEF1 isoform 2 (UniProt G9CGD6) | -0.817 (inactive) |
